Measured values: PubChem BioAssay

How the values were obtained:
[1] = molecular target: Tumor necrosis factor receptor superfamily member 10B (Homo sapiens) (UniProt O14763); experiment: viability loss of caspase-8 NB7 cells with TRAIL – with/without TRAIL, luminescence panel, confirmation (AID 651596); conditions: NB7 neuroblastoma + caspase-8, TRAIL sensitization, NB7 Caspase-8, with TRAIL, mean of runs, at 10 µM, stronger effect = higher value
[2] = as above; conditions: NB7 neuroblastoma + caspase-8, without TRAIL, NB7 Caspase-8, without TRAIL, mean of runs, at 10 µM

Chain of Tumor necrosis factor receptor superfamily member 10B (Homo sapiens) (O14763 whole entry, looked up): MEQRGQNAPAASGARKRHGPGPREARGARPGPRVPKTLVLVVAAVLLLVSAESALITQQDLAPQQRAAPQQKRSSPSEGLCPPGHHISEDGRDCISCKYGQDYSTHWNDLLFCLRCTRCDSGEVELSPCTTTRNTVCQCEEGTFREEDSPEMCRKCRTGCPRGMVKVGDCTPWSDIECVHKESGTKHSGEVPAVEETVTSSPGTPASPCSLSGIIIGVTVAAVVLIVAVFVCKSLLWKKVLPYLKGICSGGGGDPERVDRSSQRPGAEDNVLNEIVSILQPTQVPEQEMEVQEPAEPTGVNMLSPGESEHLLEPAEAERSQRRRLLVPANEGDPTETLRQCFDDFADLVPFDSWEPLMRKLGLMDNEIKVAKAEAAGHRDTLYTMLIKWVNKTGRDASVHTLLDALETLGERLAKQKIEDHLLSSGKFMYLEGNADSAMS

SMILES | activity [1] [%] | activity [2] [%]
C/C(=N\NC(=O)COc1ccc(C(C)(C)C)cc1)c1cc2ccccc2o1 | 89.2 | 84.2
CCc1ccc2nc(N(CCCN(C)C)C(=O)c3ccc(C(=O)c4ccccc4)cc3)sc2c1 | 50.6 | 18.7
Clc1ccc(-c2nc3n(n2)Cc2ccccc2-3)cc1 | 65.8 | 76.6
Cc1ccc(-c2nnc(Nc3ccccc3)o2)cc1 | 59.7 | 54.5
c1ccc(-c2nnc3sc(CN4CCC5(CC4)OCCO5)cn23)cc1 | 57.7 | 60.9
COC(=O)c1ccc2c(c1)C(C)(C)C(/C=C/c1ccc(OC)c(OC)c1OC)=[N+]2C | 73.8 | 68.9
CCOC(=O)c1cnc2c(Cl)c(Cl)ccc2c1N1CCN(C)CC1 | 39.3 | 43
Cc1cccc(-n2ncc3c(N4CCC(C)CC4)ncnc32)c1 | 44.7 | 34.7
COc1ccc2cc3cc(C(=O)NC4CC4)sc3nc2c1 | 80 | 81.4
O=C(Nc1cccc(O)c1)c1noc2c1CCc1ccccc1-2 | 76.6 | 67.1
C/C(=N\NC(=O)c1ccccc1NC(=O)c1ccc(Cl)cc1)c1ccncc1 | 99.1 | 99
COc1ccc2oc(-c3ccc(NC(=O)c4ccc(N5CCOCC5)c([N+](=O)[O-])c4)cc3)nc2c1 | 52 | 24.4
CCN1CCN(CCCNC(=O)c2ccc3c(c2)NC(=O)/C(=C\c2cccc(C)c2)S3)CC1 | 41.4 | 89.2
CC(=O)Nc1cc(-c2cccc(C(=O)NCCN(C)C)c2)cn2c(-c3cccc(C(F)(F)F)c3)cnc12 | 65.3 | 89.8
O=C(CSc1nnc(-c2ccccc2)o1)Nc1ccccc1F | 55.1 | 43.5
O=C(Nc1cccc(O)c1)c1noc2c1CCCCC2 | 66.2 | 61
CSc1ccc(/C=C/C(=O)NC(=O)c2ccccc2O)cc1 | 82.5 | 84.7
COc1ccccc1-c1cc2nc(-c3ccccc3)cc(N3CCN(C(=O)c4ccoc4)CC3)n2n1 | 78.4 | 62.7
COc1ccc(C(=O)Nc2ccc3c(c2)OCCO3)cc1 | 77.6 | 70
Cc1csc(NC(=O)c2cc3c(s2)CCC3)n1 | 81.8 | 86.3
C/C(=N\NC(=O)c1ccc(O)cc1)c1cccc(NC(=O)c2ccc(Cl)cc2)c1 | 74.3 | 77.2
Cc1onc(C(=O)N2CCC(Cc3ccccc3)CC2)c1[N+](=O)[O-] | 97.8 | 98.1
Cc1ccc(-n2[nH]c(C)c(C=Nc3ccc4[nH]c(=O)[nH]c4c3)c2=O)cc1C | 51.4 | 41.5
O=C(C#Cc1ccccc1)c1ccccc1 | 54 | 96.6
O=S(=O)(Nc1nc2ccccc2nc1N1CCc2ccccc2C1)c1ccc(Br)cc1 | 55.5 | 66.2
O=c1/c(=C/c2ccccn2)sc2nc3ccccc3n12 | 60 | 14.9
CSC(=Nc1ccccc1)N=C(SCc1ccccc1)N(C)C | 96.8 | 98.5
O=C(NC(=S)Nc1ccccn1)c1ccccc1 | 77.8 | 76.8
